CIT2-GFP yeast: yeast TOR pathway CIT2-GFP modulation | AID 2029 | actives 0.065% (n = 320,000) | S. cerevisiae CIT2-GFP strain, flow cytometry, 3 h; 100 means same as DMSO wells | GFP response vs DMSO, % at 10 µM;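 active = GFP response relative to DMSO above a set limit, near the screen mean plus 3 SD, cut at about 150% in these data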;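 note: ratio of well median GFP fluorescence to mean of DMSO wells on the plate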
MEP2-GFP yeast: yeast TOR pathway MEP2-GFP modulation. S. cerevisiae MEP2-GFP strain, flow cytometry GFP, 3 h; 100% = DMSO control level. GFP response vs DMSO, % at 10 µM. actives 0.51% (n = 330,000). AID 2016;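 active = GFP response versus DMSO above a set limit, roughly screen mean plus 3 SD, cut at about 180% in these data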;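 note: median GFP fluorescence of the barcode-gated MEP2-GFP cells per well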
VLA-4 inh: inhibition in a human VLA-4 binding assay; P13612; VLA-4 expressing cells, ligand binding flow cytometry; inhibition, % (about 7 µM as worked out from the volumes in the protocol); actives 0.2% (n = 330,000); AID 2557; in the data active = inhibition above about 50%
Target sequence (P13612 whole entry, looked up): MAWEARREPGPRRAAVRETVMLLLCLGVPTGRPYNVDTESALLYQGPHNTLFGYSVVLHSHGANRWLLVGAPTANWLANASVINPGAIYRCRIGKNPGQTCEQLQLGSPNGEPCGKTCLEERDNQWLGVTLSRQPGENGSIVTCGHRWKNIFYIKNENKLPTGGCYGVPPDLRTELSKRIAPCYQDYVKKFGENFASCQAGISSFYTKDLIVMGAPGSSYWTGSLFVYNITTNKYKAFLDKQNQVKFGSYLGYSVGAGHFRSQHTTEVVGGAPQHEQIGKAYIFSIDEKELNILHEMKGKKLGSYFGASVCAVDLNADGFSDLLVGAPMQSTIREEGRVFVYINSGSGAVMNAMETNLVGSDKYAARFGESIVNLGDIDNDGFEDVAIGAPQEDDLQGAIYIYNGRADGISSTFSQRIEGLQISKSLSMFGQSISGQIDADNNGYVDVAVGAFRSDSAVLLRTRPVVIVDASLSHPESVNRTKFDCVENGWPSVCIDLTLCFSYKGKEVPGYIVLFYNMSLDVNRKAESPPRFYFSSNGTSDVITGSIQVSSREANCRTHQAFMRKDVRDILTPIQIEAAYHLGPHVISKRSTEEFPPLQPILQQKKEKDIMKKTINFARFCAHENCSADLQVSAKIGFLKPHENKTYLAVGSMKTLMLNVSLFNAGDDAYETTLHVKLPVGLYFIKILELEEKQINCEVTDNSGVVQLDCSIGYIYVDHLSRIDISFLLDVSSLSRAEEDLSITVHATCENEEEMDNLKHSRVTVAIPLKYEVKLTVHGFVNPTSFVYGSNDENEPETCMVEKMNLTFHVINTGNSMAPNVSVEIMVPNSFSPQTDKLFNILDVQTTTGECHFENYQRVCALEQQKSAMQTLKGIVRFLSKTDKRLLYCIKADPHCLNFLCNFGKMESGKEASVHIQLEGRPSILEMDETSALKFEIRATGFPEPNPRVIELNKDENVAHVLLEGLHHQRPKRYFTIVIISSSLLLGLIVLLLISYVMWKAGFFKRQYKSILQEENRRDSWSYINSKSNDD
LAP4 TOR yeast: modulators of TOR pathway LAP4-GFP in S. cerevisiae; S. cerevisiae LAP4-GFP multiplex, flow cytometry GFP, 3 h; median GFP as percent of DMSO wells; GFP response vs DMSO, % at 10 µM; actives 0.34% (n = 320,000); AID 2023;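 active = GFP response vs DMSO above a set limit, about the screen mean plus 3 SD, cut at about 150% in these data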
RPL19A-GFP yeast: modulators of TOR pathway RPL19A-GFP in S. cerevisiae | S. cerevisiae RPL19A-GFP strain, flow cytometry, 3 h; hits give low values | percent response vs DMSO, % at 10 µM | actives 0.3% (n = 330,000) | AID 2025;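 active = percent response vs DMSO below 50%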;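 note: median channel GFP fluorescence of the barcoded RPL19A-GFP strain; ratio of sample median GFP to plate DMSO average so 100% = DMSO; lower means less RPL19A-GFP as with rapamycin TOR inhibition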
AGP1-GFP MLPCN: modulators of TOR pathway AGP1-GFP in S. cerevisiae; S. cerevisiae AGP1-GFP multiplex flow cytometry, 3 h; GFP as percent of DMSO wells; AID 2066; GFP response vs DMSO, % at 10 µM; actives 0.02% (n = 320,000);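 active = GFP response relative to DMSO above a set limit, near screen average plus 3 SD, cut at about 150% in these data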;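 note: median GFP channel fluorescence of the gated AGP1 strain per well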
LAP4-GFP pick2: second confirmation of modulators of TOR reporter LAP4-GFP in yeast | shares compounds with LAP4 TOR yeast | S. cerevisiae LAP4-GFP strain, flow cytometry GFP, 3 h | GFP response vs DMSO, % at 10 µM | actives 20% (n = 590);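 active = GFP signal as percent of the solvent control above about 150%, meaning raised reporter expression, limit read from the data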;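 note: ratio of well median GFP fluorescence to plate DMSO mean so 100% = DMSO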
MEP2-GFP pick2: second confirmation of modulators of TOR reporter MEP2-GFP in yeast. GFP response vs DMSO, % at 10 µM. actives 10% (n = 590). AID 2622. shares compounds with LAP4 TOR yeast. S. cerevisiae MEP2-GFP strain, flow cytometry GFP, 3 h;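 active = GFP signal above 150% of the solvent control wells, that is a rise of more than half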;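 note: median channel GFP fluorescence of all gated yeast cells per well; ratio of median GFP to plate DMSO average so 100% = DMSO level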
RPL19A GFP CP2: yeast RPL19A-GFP TOR reporter modulation, second cherry pick; shares compounds with LAP4 TOR yeast; actives 3% (n = 590); GFP response vs DMSO, % at 10 µM; S. cerevisiae RPL19A-GFP strain, flow cytometry GFP, 3 h; hits give low values; 100% means same as DMSO wells;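 active = under 65% GFP response relative to DMSO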;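 note: median GFP channel fluorescence per well over the all cells gate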
CIT2 GFP CP2: second confirmation of modulators of TOR reporter CIT2-GFP in yeast; shares compounds with LAP4 TOR yeast; S. cerevisiae CIT2-GFP strain, flow cytometry GFP, 3 h; DMSO control wells read 100%; GFP response vs DMSO, % at 10 µM; actives 8% (n = 590); AID 2624;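 active = GFP response vs DMSO above about 150%, limit read from the data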;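 note: median green fluorescence per well over all gated yeast cells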
AGP1 GFP CP2: second confirmation of modulators of TOR reporter AGP1-GFP in yeast; 590 tested, under 10 active; AID 2643; S. cerevisiae AGP1-GFP strain, flow cytometry GFP, 3 h; shares compounds with LAP4 TOR yeast; percent response vs DMSO, % at 10 µM;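 active = over 150 percent of DMSO response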;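 note: median GFP channel fluorescence over all cells without mother daughter split; sample median GFP divided by mean DMSO control so 100% equals DMSO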
s288c autofluor: compound is autofluorescent in yeast s288c cells | shares compounds with LAP4 TOR yeast | S. cerevisiae s288c, 520 nm autofluorescence, flow cytometry, 3 h; hits give high values; zero means same as solvent-only cells | fluorescence change (kMESF span) at 33 µM | 610 tested, under 10 active;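 active = fluorescence span over the dose series, or activity score, above about 33, limit read from the data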
Yeast autofl DR: TOR screen hit shows autofluorescence in yeast s288c; 110 tested, under 10 active; fluorescence change (span) at 33 µM; S. cerevisiae s288c parental, compound autofluorescence, flow cytometry, 3 h; shares compounds with LAP4 TOR yeast;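 active = fluorescence change span, or the activity score built from it, above 25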
TORC1 bypass: compounds blocking wildtype yeast growth but not TORC1 bypass cells; growth rating (0-3) at 30 µM; 120 tested, under 10 active; S. cerevisiae BY4741 spot growth rating, 48-72 h; hits give low values; shares compounds with LAP4 TOR yeast; AID 504456;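 active = growth rating at most 1 for wild type yeast while the TORC1 bypass strain still grows fully, rated 3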
* = called active by the depositor; i = inactive; u = inconclusive; x = no result given; [ ] = dose if it differs, or a comment. In the library only some 1.1% were active in any assay of this set; here they are far more common.

SMILES	CIT2-GFP yeast	MEP2-GFP yeast	VLA-4 inh	LAP4 TOR yeast	RPL19A-GFP yeast	AGP1-GFP MLPCN	others
O=C(Oc1c(Cl)cc(Cl)c2cccnc12)c1cccs1	82	102	16	222*	98	83	LAP4-GFP pick2=201*;MEP2-GFP pick2=141;RPL19A GFP CP2=108;CIT2 GFP CP2=118;AGP1 GFP CP2=104;s288c autofluor=0.81
CC(=O)N[C@@H](Cc1c[nH]c2ccccc12)C(=O)OCc1cc(C(F)(F)F)cc(C(F)(F)F)c1	101	166	34	160*	79	113	LAP4-GFP pick2=100;MEP2-GFP pick2=101;RPL19A GFP CP2=99;CIT2 GFP CP2=100;AGP1 GFP CP2=97
O=C(C1=C(O)C(=O)N(CC2CCCO2)C1c1cccc(Cl)c1)c1ccco1 (configuration not stated)	92	98	6	92	100	92
COc1cccc(C(=O)NNC(=O)C(=O)Nc2cccc(Cl)c2C)c1	104	98	1	100	103	104
O=C(CSc1ccccn1)N1CCNC1=O	93	95	0	94	101	96
CC(C)CCC(O)(c1ccccc1)C(CN1CCOCC1)c1ccccc1 (configuration not stated)	106	121	1	101	99	109
CC(C)(C)c1ccc(-c2cnco2)cc1	87	u	6	92	64	u	LAP4-GFP pick2=96;MEP2-GFP pick2=101;RPL19A GFP CP2=97;CIT2 GFP CP2=100;AGP1 GFP CP2=100
COc1cccc(N2CCN(c3ccc4nnc(CCC(=O)Nc5ccc(C)cn5)n4n3)CC2)c1	108	136	-7	98	60	22	LAP4-GFP pick2=96;MEP2-GFP pick2=98;RPL19A GFP CP2=98;CIT2 GFP CP2=103;AGP1 GFP CP2=100
COc1ccccc1C(=O)NCCC(=O)N(C)CC(=O)Nc1ccc(N2CCOCC2)cc1	114	110	32	103	103	113
COc1ccc(-c2nnc(SCC(=O)O)n2Cc2ccccc2)cc1	103	119	10	102	104	103
Cc1ccc(S(=O)(=O)Nc2cccnc2Oc2ccc(Cl)cc2)cc1	88	103	-5	111	106	114
COc1ccc(-c2n[nH]c(C)c2-c2ccc(Cl)cc2)c(O)c1	74	78	-3	118	55	49	LAP4-GFP pick2=112;MEP2-GFP pick2=103;RPL19A GFP CP2=92;CIT2 GFP CP2=88;AGP1 GFP CP2=88
O=C(c1cc(-c2ccncc2)nc2ccccc12)N1CCN(c2ccccn2)CC1	98	105	7	104	101	102
Cc1ccc(-c2nc3ccc(Cl)cc3c(=O)n2O)cc1	78	84	10	110	94	93
O=C(CSc1ccc(-c2ccccn2)nn1)Nc1ccc(F)cc1F	161*	129	-16	107	107	116	LAP4-GFP pick2=100;MEP2-GFP pick2=103;RPL19A GFP CP2=101;CIT2 GFP CP2=98;AGP1 GFP CP2=98
Cn1c(=O)[nH]c(=O)c2c1nc1n2CCCN1Cc1ccccc1	98	107	7	108	102	106
O=C(CSc1nnc(-c2ccc(O)cc2)o1)NNC(=O)c1ccncc1	102	99	-1	96	103	97
Cc1ccc2nc(Cl)c3nnnn3c2c1	66	98	23	298*	56	85	s288c autofluor=3.1;Yeast autofl DR=1.1;TORC1 bypass=0
O=[N+]([O-])c1cnc(Sc2ccncn2)s1	99	116	39	262*	86	101	s288c autofluor=6.7
COCCSc1nnc(NC(=O)Cc2ccc(OC)cc2)s1	91	87	1	95	88	92
CC(C)C(=O)NC(c1cccs1)c1cc([N+](=O)[O-])c2cccnc2c1O (configuration not stated)	109	128	6	153*	88	55	s288c autofluor=-0.1
O=C(O)C1C2CCC(C2)C1C(=O)NCCc1ccccc1 (configuration not stated)	100	106	8	99	102	97
COc1cc(/C=C/C(=O)N2CCN(C)CC2)cc(S(=O)(=O)N2CCc3ccccc32)c1OC	99	125	9	91	62	26	LAP4-GFP pick2=103;MEP2-GFP pick2=100;RPL19A GFP CP2=100;CIT2 GFP CP2=98;AGP1 GFP CP2=100
O=C(OCC(=O)N1CCN(Cc2ccccc2)CC1)c1cc(Cl)ccc1[N+](=O)[O-]	99	106	1	104	106	113
CCN(CC)c1ccc2cc(-c3nc4ccccc4[nH]3)c(=O)oc2c1	139	200*	i	171*	112	112	s288c autofluor=4.7
CCC(=O)Nc1ccc(NC(=O)c2cc3ccccc3o2)c(OC)c1	104	99	17	101	102	110	s288c autofluor=0.1

Screens deposited in PubChem BioAssay by NMMLSC.
